From PubChem BioAssay AID1159580 (chemical genetic matrix, 2015)
Where “and” joins values, the source holds several entries; their conditions need not be identical. Identical values can stand only once. The whole screen tested about 5,500 compounds, of which about 2,000 (36%) were called active. About 18% were inconclusive and are not listed. Cut-off read from the data, not from the text of the source: active = normalized growth mostly below about 0.91 (no sharp cut-off); inconclusive = no clear call, values can overlap the other calls; inactive = mostly above about 0.92. The list shows a part of the results.

Experiment: chemical genetic growth profiling, strain panel (AID 1159580);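 note: tested at 20 µM; growth read once vehicle control cultures reached saturation at 30 °C; 1 = growth at the plate median or of vehicle wells; lower values mean less growth of the strain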
Details: S. cerevisiae deletion strains, growth OD

Measured: normalized growth

CC(=O)O[C@H]1C[C@@H](O)C(C)(C)C2C[C@@H](OC(C)=O)[C@]3(C)C(CC[C@@]4(C)[C@H](c5ccoc5)OC(=O)C5OC543)[C@]21C (stereo partly specified)
inactive: locus YAL013W, strain DEP1, hits give low values 0.994 | locus YAL021C, strain ccr4, hits give low values 1.02 | locus YAL026C, strain drs2, hits give low values 1.01 | locus YAL030W, strain snc1, hits give low values 1 | locus YBL061C, strain skt5, hits give low values 1 | locus YBR009C, strain hhf1, hits give low values 0.997 | locus YBR021W, strain FUR4, hits give low values 1.03 | locus YBR023C, strain chs3, hits give low values 1.01 | locus YBR171W, strain sec66, hits give low values 1.01 | locus YBR229C, strain ROT2, hits give low values 0.948 | locus YBR231C, strain swc5, hits give low values 0.998 | locus YBR279W, strain paf1, hits give low values 0.999 | locus YCL011C, strain gbp2, hits give low values 0.999 | locus YCL016C, strain dcc1, hits give low values 0.997 | locus YCL029C, strain bik1, hits give low values 0.984 | locus YCL061C, strain MRC1, hits give low values 1.01 | locus YCL069W, strain vba3, hits give low values 1 | locus YCR088W, strain abp1, hits give low values 1.01 | locus YDL005C, strain med2, hits give low values 1 | locus YDL035C, strain GPR1, hits give low values 0.984 | locus YDL040C, strain nat1, hits give low values 1 | locus YDL074C, strain BRE1, hits give low values 0.952 | locus YDL101C, strain DUN1, hits give low values 0.986 | locus YDL185W, strain tfp1, hits give low values 0.97 | locus YDL192W, strain arf1, hits give low values 0.97 | locus YDR001C, strain nth1, hits give low values 1.01 | locus YDR069C, strain doa4, hits give low values 1.01 | locus YDR101C, strain arx1, hits give low values 0.973 | locus YDR137W, strain rgp1, hits give low values 1 | locus YDR159W, strain sac3, hits give low values 1.01 | locus YDR162C, strain NBP2, hits give low values 0.977 | locus YDR195W, strain ref2 0.985 | locus YDR297W, strain sur2, hits give low values 1.01 | locus YDR318W, strain mcm21, hits give low values 0.984 | locus YDR334W, strain swr1, hits give low values 1.01 | locus YDR335W, strain msn5, hits give low values 0.996 | locus YDR388W, hits give low values 1 | locus YDR392W, strain spt3, hits give low values 1.02 | locus YDR502C, strain sam2, hits give low values 1.01 | locus YEL003W, strain gim4, hits give low values 1 | locus YEL037C, strain rad23, hits give low values 0.997 | locus YEL061C, strain CIN8 (second series), hits give low values 1.01 | locus YER015W, strain faa2, hits give low values 1.01 | locus YER016W, strain bim1, hits give low values 1 | locus YER110C, hits give low values 0.97 | locus YER111C, strain swi4, hits give low values 1.02 | locus YER155C, strain BEM2 (second series), hits give low values 1.02 | locus YER155C, strain BEM2, hits give low values 1.02 | locus YER167W, strain BCK2, hits give low values 0.988 | locus YFR010W, strain ubp6, hits give low values 1.01 | locus YGL078C, strain dbp3, hits give low values 0.983 | locus YGL086W, strain mad1, hits give low values 0.997 | locus YGL167C, strain pmr1, hits give low values 0.999 | locus YGL173C, strain kem1, hits give low values 1.01 | locus YGL227W, strain vid30, hits give low values 1 | locus YGL240W, strain doc1, hits give low values 1 | locus YGL248W, strain PDE1, hits give low values 0.975 | locus YGL253W, strain hxk2, hits give low values 1.02 | locus YGR078C, strain PAC10, hits give low values 1 | locus YGR135W, strain pre9, hits give low values 1.03 | locus YGR229C, strain SMI1, hits give low values 0.976 | locus YGR252W, strain gcn5, hits give low values 0.966 | locus YHR013C, strain ard1, hits give low values 1.01 | locus YHR027C, strain rpn1, hits give low values 1.01 | locus YHR030C, strain SLT2, hits give low values 0.987 and 0.952 | locus YHR079C, strain IRE1 (second series), hits give low values 0.99 | locus YHR079C, strain IRE1, hits give low values 0.974 | locus YHR094C, strain hxt1, hits give low values 0.979 | locus YHR129C, strain ARP1, hits give low values 0.993 | locus YHR142W, strain chs7, hits give low values 0.999 | locus YHR200W, strain rpn10, hits give low values 0.99 | locus YIL066C, strain RNR3, hits give low values 0.957 | locus YIL073C, strain SPO22, hits give low values 1.04 | locus YIL125W, strain kgd1, hits give low values 0.983 | locus YIR030C, strain dcg1, hits give low values 0.992 | locus YJL092W, strain hpr5, hits give low values 1.01 | locus YJL095W, strain BCK1 (second series), hits give low values 1.01 | locus YJL095W, strain BCK1, hits give low values 1.03 and 1 | locus YJL115W, strain asf1, hits give low values 1 | locus YJL129C, strain trk1, hits give low values 1.01 | locus YJL134W, strain LCB3, hits give low values 0.978 | locus YJL154C, strain vps35, hits give low values 1 | locus YJL164C, strain tpk1, hits give low values 1.01 | locus YJL166W, strain qcr8, hits give low values 0.999 | locus YJL168C, strain set2, hits give low values 0.997 | locus YJL187C, strain SWE1 (second series), hits give low values 0.999
